This passage reports composite z-score and z-score results from PubChem BioAssay.

Assay [1] has as its system Plasmodium falciparum Sir2 (PF13_0152, Sir2A). The experiment in a line: Plasmodium falciparum Sir2A binding compounds – biochemical, small-molecule microarray, 635 nm fluorescence, primary screen (AID 1098).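 Also: score merges spot fluorescence intensity with its signal-to-noise ratio.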 As to conditions: fluorescence 635 nm, higher = more signal.
A short description of assay [2]: probe aDKK1 binding to arrayed compounds – biochemical, biotinylated probe, 635/667 nm fluorescence, primary screen (AID 1099).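 Also: score merges 667nm spot fluorescence with signal to noise across triplicate slides.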 Particulars: small-molecule microarray, higher = more signal.
Assay [3] in a line: probe aCHRDL2 binding to arrayed compounds – biochemical, biotinylated probe, 635/667 nm fluorescence, primary screen (AID 1100). As to conditions: small-molecule microarray, higher = more signal.
Assay [4] can be described thus: change in splice reporter luminescence, either direction, cell-based, HEK293, spliceosome inhibition project, primary screen (AID 1101).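 Also: HEK293 cells carrying a splicing-competent luciferase reporter gene; test concentration not given here.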 Particulars: HEK293 splicing luciferase reporter, 24 h, higher = more signal, called active from +8 up or from −8 down. For orientation: In a reporter assay the amount or activity of a reporter protein is the signal.
Assay [5] addresses Fibroblast growth factor 10 (Homo sapiens) (UniProt O15520). The experiment in a line: compounds binding fibroblast growth factor 10 – biochemical, small-molecule microarray, 635 nm fluorescence, primary screen (AID 1102). Particulars: FGF10 binding, fluorescence 635 nm, higher = more signal.
For assay [6], the system named is glycogen synthase kinase-3 (GSK3A per assay name; protocol says GSK3B). Kind of assay: compounds binding glycogen synthase kinase-3 – biochemical, small-molecule microarray, 635 nm fluorescence, GSK3A, primary screen (AID 1103). Also: the record names both GSK3A and GSK3B. Particulars: fluorescence 635 nm, higher = more signal.
The target of assay [7] is Epidermal growth factor receptor (Homo sapiens) (UniProt P00533). The experiment in a line: compounds binding epidermal growth factor receptor – biochemical, small-molecule microarray, 635 nm fluorescence, primary screen (AID 1104).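 Also: score merges 667 nm emission intensity with spot signal to noise over triplicate slides.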 As to conditions: EGFR binding, higher = more signal.
The target in assay [8] is Follistatin-related protein 3 (Homo sapiens) (UniProt O95633). Kind of assay: compounds binding follistatin-related protein 3 – biochemical, small-molecule microarray, 635 nm fluorescence, primary screen (AID 1105).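 Also: score merges emission near 667 nm and signal to noise per printed spot across three slides.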 As to conditions: FSTL3 binding, higher = more signal.
Assay [9] deals with Dickkopf-related protein 1 (Homo sapiens) (UniProt O94907). Kind of assay: small molecules binding DKK1 protein – biochemical, small-molecule microarray, 635 nm fluorescence scan, primary screen (AID 1106).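 Also: score merges emission near 667 nm with signal to noise over three replicate slides.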 Particulars: higher = more signal.
For assay [10], the system named is Inhibin beta A chain (activin A). Kind of assay: small molecules binding activin A – biochemical, small-molecule microarray, 635 nm fluorescence scan, primary screen (AID 1107).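 Also: mouse activin A protein probed at 4.33 µg/mL on printed slides; score merges bound-protein fluorescence near 667 nm with spot signal-to-noise.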 As to conditions: INHBA, higher = more signal.
For assay [11], the system named is Human papillomavirus type 1a protein E7 (residues 44-93). Kind of assay: small molecules binding HPV E7 44-93 – biochemical, small-molecule microarray, residues 44-93, 635 nm fluorescence, primary screen (AID 1108).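 Also: E7 fragment applied at 1 µg/mL in TBST for 1 h at 4 C; score combines spot fluorescence with its signal to noise ratio.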 As to conditions: fluorescence 635 nm, higher = more signal.
Assay [12] can be described thus: hepatitis C replication reporter changes, two-sided – Huh7 cells, luciferase reporter, HCV replication inhibitor project, primary screen (AID 1109).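 Also: huh7 hepatoma cells harbouring a luciferase neomycin HCV replicon reporter; luciferase luminescence as measure of HCV replicon replication; test concentration not given here.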 As to conditions: Huh7 HCV replicon luciferase reporter, 48 h; higher = more signal.
The target in assay [13] is Left-right determination factor 2 (Homo sapiens) (UniProt O00292). The experiment in a line: small molecules binding LEFTY2 protein – biochemical, small-molecule microarray, 635 nm fluorescence scan, primary screen (AID 1110). Particulars: higher = more signal.
Assay [14] addresses Calmodulin-1 (Homo sapiens) (UniProt P0DP23). Kind of assay: small molecules binding calmodulin-1 with EGTA – biochemical, small-molecule microarray, Cy5-labelled CALM1, profiling panel (AID 1111).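 Also: labelled calmodulin applied in Tris saline Tween buffer holding calcium plus EGTA and DTT.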 Particulars: Cy5-CALM1 binding fluorescence, higher = more signal.
For assay [15] the target is unchanged. Kind of assay: small molecules binding Ca-loaded calmodulin-1 – biochemical, small-molecule microarray, Cy5-labelled CALM1, plus calcium, artefact control for SMM control-protein annotation, profiling panel (AID 1112).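 Also: score merges spot fluorescence with signal to noise from triplicate slides.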 Particulars: Cy5-CALM1 binding fluorescence, higher = more signal.
Assay [16] is described as follows: probe aWnt5a binding to arrayed compounds – biochemical, biotinylated probe, 635/667 nm fluorescence, primary screen (AID 1113).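 Also: score merges 667 nm fluorescence intensity with signal-to-noise per printed feature.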 As to conditions: small-molecule microarray, higher = more signal.
A short description of assay [17]: probe aShh binding to arrayed compounds – biochemical, biotinylated probe, 635/667 nm fluorescence, primary screen (AID 1114).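 Also: probe is biotin-labelled aShh protein from a stem cell growth factor screen; measures binding of labelled protein to compounds printed on the slide; score merges feature fluorescence at 667 nm with signal-to-noise.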 Particulars: small-molecule microarray, higher = more signal.
The nature of assay [18]: probe aNog binding to arrayed compounds – biochemical, biotinylated probe, 635/667 nm fluorescence, primary screen (AID 1115).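 Also: probe is biotinylated aNog protein used at 0.15 µg/mL for 1 h at 4 C; z-score combines 667 nm fluorescence of each spot with its signal to noise.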 Particulars: small-molecule microarray, higher = more signal.
The target of assay [19] is Torsin-1A-interacting protein 1 (Homo sapiens) (UniProt Q5JTV8). Kind of assay: compound microarray binding of lysate hLAP1 – cell lysate, small-molecule microarray, COS7 lysate, 635/667 nm fluorescence, primary screen (AID 1116). As to conditions: 635 nm fluorescence, higher = more signal.
Assay [20] deals with Alpha-bungarotoxin (Bungarus multicinctus) (UniProt P60615). The experiment in a line: compounds binding labelled alpha-BTX control protein – biochemical, small-molecule microarray, Alexa647 label, 635/667 nm fluorescence, artefact control for SMM control protein annotation, profiling panel (AID 1117). Particulars: alpha-BTX-A647 binding fluorescence, higher = more signal.

The source made the active and inactive calls.

Dickkopf-related protein 1 (Homo sapiens), sequence (O94907 whole entry, looked up): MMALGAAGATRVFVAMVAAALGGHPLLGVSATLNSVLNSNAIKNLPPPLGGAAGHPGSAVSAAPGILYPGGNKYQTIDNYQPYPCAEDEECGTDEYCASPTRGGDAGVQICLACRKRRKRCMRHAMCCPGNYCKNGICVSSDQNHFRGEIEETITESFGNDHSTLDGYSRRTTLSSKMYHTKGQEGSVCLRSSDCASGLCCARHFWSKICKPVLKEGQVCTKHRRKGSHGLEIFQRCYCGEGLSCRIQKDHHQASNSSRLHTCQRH
Left-right determination factor 2 (Homo sapiens), sequence (O00292 whole entry, looked up): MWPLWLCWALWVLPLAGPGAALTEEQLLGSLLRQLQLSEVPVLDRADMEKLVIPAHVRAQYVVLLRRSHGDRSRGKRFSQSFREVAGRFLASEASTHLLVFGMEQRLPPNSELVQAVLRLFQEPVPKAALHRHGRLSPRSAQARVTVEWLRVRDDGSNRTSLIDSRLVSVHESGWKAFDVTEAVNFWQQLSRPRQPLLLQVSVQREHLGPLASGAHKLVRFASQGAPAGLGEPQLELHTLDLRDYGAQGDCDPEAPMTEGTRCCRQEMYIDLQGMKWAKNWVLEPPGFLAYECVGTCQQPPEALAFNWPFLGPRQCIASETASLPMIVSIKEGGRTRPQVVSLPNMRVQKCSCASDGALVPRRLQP
Fibroblast growth factor 10 (Homo sapiens), sequence (O15520 whole entry, looked up): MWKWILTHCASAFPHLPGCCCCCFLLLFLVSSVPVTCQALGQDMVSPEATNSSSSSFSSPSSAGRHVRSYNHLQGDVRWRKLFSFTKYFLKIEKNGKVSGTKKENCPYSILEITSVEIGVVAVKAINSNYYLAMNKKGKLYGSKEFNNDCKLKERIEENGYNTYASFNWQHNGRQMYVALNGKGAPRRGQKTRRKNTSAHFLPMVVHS
Epidermal growth factor receptor (Homo sapiens), sequence (P00533 whole entry, looked up): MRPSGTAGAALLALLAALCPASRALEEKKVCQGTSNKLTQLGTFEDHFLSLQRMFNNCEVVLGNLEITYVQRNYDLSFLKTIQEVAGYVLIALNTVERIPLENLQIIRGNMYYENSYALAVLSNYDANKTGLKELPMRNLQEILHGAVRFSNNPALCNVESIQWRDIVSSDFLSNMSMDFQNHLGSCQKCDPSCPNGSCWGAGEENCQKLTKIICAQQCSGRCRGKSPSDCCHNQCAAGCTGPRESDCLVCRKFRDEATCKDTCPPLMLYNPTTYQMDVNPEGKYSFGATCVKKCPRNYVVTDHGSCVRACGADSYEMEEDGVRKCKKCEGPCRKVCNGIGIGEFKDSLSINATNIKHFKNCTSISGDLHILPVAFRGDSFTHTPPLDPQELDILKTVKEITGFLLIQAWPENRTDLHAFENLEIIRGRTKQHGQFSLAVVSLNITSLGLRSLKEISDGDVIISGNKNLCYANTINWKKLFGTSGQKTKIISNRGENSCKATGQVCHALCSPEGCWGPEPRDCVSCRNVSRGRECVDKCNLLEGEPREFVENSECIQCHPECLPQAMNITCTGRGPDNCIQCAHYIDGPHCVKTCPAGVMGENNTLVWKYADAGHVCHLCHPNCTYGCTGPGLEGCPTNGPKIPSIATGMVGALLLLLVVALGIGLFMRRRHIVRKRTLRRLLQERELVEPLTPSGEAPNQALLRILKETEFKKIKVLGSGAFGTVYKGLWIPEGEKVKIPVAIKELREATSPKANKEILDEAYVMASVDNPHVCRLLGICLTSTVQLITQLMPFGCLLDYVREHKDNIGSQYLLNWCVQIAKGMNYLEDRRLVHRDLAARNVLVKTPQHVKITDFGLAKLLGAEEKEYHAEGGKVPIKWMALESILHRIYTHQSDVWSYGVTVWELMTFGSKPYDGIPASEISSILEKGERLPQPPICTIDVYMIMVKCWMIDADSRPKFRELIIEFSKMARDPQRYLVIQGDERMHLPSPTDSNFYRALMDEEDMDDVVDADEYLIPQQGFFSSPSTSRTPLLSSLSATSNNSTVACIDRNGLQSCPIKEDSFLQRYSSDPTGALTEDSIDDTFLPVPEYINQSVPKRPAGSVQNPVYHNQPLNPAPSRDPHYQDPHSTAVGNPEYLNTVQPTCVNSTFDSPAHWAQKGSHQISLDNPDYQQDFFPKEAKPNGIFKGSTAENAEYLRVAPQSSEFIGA
Alpha-bungarotoxin (Bungarus multicinctus), sequence (P60615 whole entry, looked up): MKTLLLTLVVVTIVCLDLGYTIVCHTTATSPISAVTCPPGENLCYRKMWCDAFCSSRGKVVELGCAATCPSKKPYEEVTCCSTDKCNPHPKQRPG
Follistatin-related protein 3 (Homo sapiens), sequence (O95633 whole entry, looked up): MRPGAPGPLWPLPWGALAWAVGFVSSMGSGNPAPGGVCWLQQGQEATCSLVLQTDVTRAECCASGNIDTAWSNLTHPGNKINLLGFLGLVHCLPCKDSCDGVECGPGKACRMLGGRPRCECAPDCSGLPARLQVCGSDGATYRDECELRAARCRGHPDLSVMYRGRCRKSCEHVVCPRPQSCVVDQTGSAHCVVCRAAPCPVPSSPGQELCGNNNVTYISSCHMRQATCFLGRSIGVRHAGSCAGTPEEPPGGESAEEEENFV
Torsin-1A-interacting protein 1 (Homo sapiens), sequence (Q5JTV8 whole entry, looked up): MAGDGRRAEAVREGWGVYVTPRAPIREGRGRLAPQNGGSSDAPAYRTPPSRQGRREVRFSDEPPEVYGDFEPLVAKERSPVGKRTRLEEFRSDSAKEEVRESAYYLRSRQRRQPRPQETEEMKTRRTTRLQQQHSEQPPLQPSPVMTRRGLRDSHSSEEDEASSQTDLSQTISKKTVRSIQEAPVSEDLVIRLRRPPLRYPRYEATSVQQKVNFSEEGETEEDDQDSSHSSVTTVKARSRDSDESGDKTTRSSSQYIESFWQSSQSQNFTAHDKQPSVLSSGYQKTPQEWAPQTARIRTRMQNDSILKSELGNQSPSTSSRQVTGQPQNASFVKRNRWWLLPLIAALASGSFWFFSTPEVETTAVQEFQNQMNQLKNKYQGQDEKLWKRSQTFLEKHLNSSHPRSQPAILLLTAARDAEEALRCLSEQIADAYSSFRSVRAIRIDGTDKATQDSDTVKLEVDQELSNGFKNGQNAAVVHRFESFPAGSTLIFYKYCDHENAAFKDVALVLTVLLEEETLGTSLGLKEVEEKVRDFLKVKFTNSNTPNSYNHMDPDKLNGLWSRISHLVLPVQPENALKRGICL

As to `COc1ccc(O[C@H]2C=C[C@@H](c3ccccc3)O[C@@H]2CON=C[C@@H](C)[C@H](OCc2ccccc2)C(C)C)cc1`, the composite z-score in assay [1] was -0.369; in assay [2] it was -0.406; in assay [3], -0.17; in [5] it was -1.11; in assay [6], -1.04; in assay [7], -0.805. Besides, the composite z-score in assay [8] is -0.761; in assay [9], -0.733; in assay [10] it was 0.272; in assay [11], -0.409; in assay [13], -0.0764; in [14] it was -0.323. The composite z-score in assay [15] was -0.434; in [16], -0.124; in assay [17] it was -0.0626; in assay [18], -0.176; in [19] it was -1.24; in assay [20], -0.25. Moreover, the z-score in assay [4] was 0.275 (inactive); in [12], -2.

`CC(CCC(=O)OC[C@H]1O[C@H](C#Cc2ccccc2)C=C[C@@H]1Oc1ccc(C)cc1)=NOC[C@@H](O)COCc1ccco1`: the composite z-score in [1] is 1.33; in assay [2], -0.627; in assay [3], -0.044; in [5], -3.07; in assay [6], -1.25; in assay [7], -3.58. Moreover, the composite z-score in [8] was -3.18; in assay [9], -2.09; in assay [10] it was -2.69; in assay [11] it was -0.412; in [13], -5.42; in [14], -1.49. In addition, the composite z-score in assay [15] is -1.96; in assay [16], -0.426; in assay [17], -0.206; in assay [18] it was -0.732; in assay [19], -1.87; in [20], -0.818. For the same compound, the figures for the z-score in [4] and in [12] were -0.0928 (inactive) and -0.635, respectively.

Consider `CCOC(=O)[C@H](Cc1ccccc1)NC(=O)CCC1CC(OC(=O)NCc2ccc3c(c2)OCO3)CC2(CCCC(COC(=O)NCC3CCCCC3)O2)O1` (stereo not given in full), for which the composite z-score was 0.599 in assay [1]; -0.151 in assay [2]; -0.5 in assay [3]; 0.802 in assay [5]; 1.27 in assay [6]; 0.44 in assay [7]. The composite z-score in [8] was 1.05; in assay [9], 0.655; in assay [10], -0.0031; in assay [11] it was 1.31; in assay [13], 0.617; in assay [14], 0.433. For the same compound, the composite z-score in [15] was -0.135; in [16] it was -0.0179; in [17], -0.299; in assay [18], -0.167; in assay [19] it was 0.517; in assay [20], 0.629. In addition, the z-score was -0.481 (inactive) in assay [4] and -0.443 in [12].

Consider `C[C@H](c1ccccc1)N1C(=O)[C@H]2[C@H]3[C@H](O)[C@H](O)CC(=O)[C@@H]3CC[C@H]2C1=O`, for which the composite z-score was -0.0226 in assay [1]; -0.0352 in [2]; -0.394 in assay [3]; 0.615 in [5]; -0.0137 in assay [6]; 0.268 in assay [7]. The composite z-score in [8] is 0.344; in assay [9], 0.822; in assay [10], -1.79; in assay [11] it was -0.81; in assay [13], 0.417; in assay [14] it was -0.229. For the same compound, the composite z-score in [15] was -0.465; in [16], -0.0495; in assay [17], -0.237; in assay [18], 0.0638; in assay [19], -0.0506; in assay [20], 0.3. The z-score in assay [4] was 0.737 (inactive); in assay [12] it was -1.22.

On to `CO[C@H]1COC(=O)[C@H](C)NC(=O)[C@@H](C)COC(=O)CC=C[C@@H]1C`, for which the composite z-score in assay [1] was 1.38; in assay [2], -0.369; in assay [3] it was -0.786; in [5] it was 0.63; in assay [6] it was 0.857; in [7], 0.767. Also, the composite z-score in [8] was 0.0078; in assay [9], 0.829; in assay [10], -0.249; in assay [11], -0.0574; in assay [13], 0.348; in [14], -0.239. The composite z-score in assay [15] was -0.514; in [16], 0.0502; in assay [17], 0.432; in assay [18], 0.131; in assay [19], 0.687; in assay [20], 0.53. Moreover, the z-score is -0.794 (inactive) in [4] and -0.504 in [12].

In the case of `O=C1C[C@]2(c3ccc([N+](=O)[O-])cc3)C(=O)N(CCN3CCOCC3)c3cc(CO)ccc3[C@H]2N1CC12CC3CC(CC(C3)C1)C2`, the composite z-score was 0.39 in [1]; 0.398 in assay [2]; 0.793 in assay [3]; -0.629 in assay [5]; 0.163 in [6]; -1 in assay [7]. Further, the composite z-score is -0.258 in assay [8]; -1.22 in assay [9]; 0.6 in [10]; -0.119 in assay [11]; -1.1 in assay [13]; 0.846 in assay [14]. For the same compound, the composite z-score is 0.305 in assay [15]; -0.0455 in assay [16]; -0.0626 in assay [17]; -0.345 in assay [18]; 0.15 in assay [19]; 1.15 in assay [20]. The z-score in assay [4] is 0.14 (inactive); in assay [12], -0.544.
